Test results: PubChem BioAssay AID504727 (Broad Institute, 2011)
Calls of active or inactive are those of the source.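 Rule for the calls: active = fitted half-maximal concentration AC50 at or below ten times the highest valid tested dose, with signal falling as DNA is displaced (actives reach about 34 µM in these data); inconclusive = flat fit at moderate signal loss, or poor fit quality; inactive = the rest, including signal rising instead of falling.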

assay: DNA intercalators displacing acridine orange, dose response, artefact control for KSHV LANA DNA-binding inhibitor project, biochemical, fluorescence polarization, cherry-picked samples, set 2 (AID 504727); details: AC50: Acridine orange-DNA displacement; series mostly up to 35 µM

| SMILES | AC50 |
| --- | --- |
| CN1CCN(c2ccc([N+](=O)[O-])c3no[n+]([O-])c23)CC1 | 29.2 µM (active) |
| CN(C)C1C(=O)C(C(N)=O)=C(O)C2(O)C(=O)C3=C(O)c4c(O)cccc4C(C)(O)C3C(O)C12 (centres undefined) | inactive |
| Cc1cc(=O)oc2cc(OCC(=O)N3CCN(Cc4ccc5c(c4)OCO5)CC3)ccc12 | inactive |
| COC(=O)C1=C(c2ccc(OC(F)(F)F)cc2)C[C@@H]2CC[C@H]1N2C(=O)NC1CCCCC1 | inactive |
| O=c1c2ccccc2nc(/C=C\c2ccccc2[N+](=O)[O-])n1-c1ccccc1O | inactive |
| CC(C)CC(=O)Nc1ccc(S(=O)(=O)N2CC3CC(C2)c2cccc(=O)n2C3)cc1 (centres undefined) | inactive |
| COCCNC(=O)Cn1cc(/C=C2\C(=O)NC(=O)N(c3cccc(C)c3C)C2=O)c2ccccc21 | 20.4 µM (active) |
| COc1ccc(OC)c(N2C(=O)NC(=O)/C(=C\c3ccc([N+](=O)[O-])s3)C2=O)c1 | inactive |
| Nc1ccc2nonc2c1[N+](=O)[O-] | 8.02 µM (active) |
| CC(Cc1ccccc1)NC(=O)NC(C)Cc1ccccc1 (centres undefined) | inactive |
| CCn1c(O)c(N=Nc2cccc(S(=O)(=O)N3CCOCC3)c2)c(=O)n(CC)c1=S | inactive |
| O=C(O)c1cccc2c1NC(C(=O)O)C1CC(Sc3ccccc3[N+](=O)[O-])C(Cl)C21 (centres undefined) | inactive |
| CC1=NCCc2c1[nH]c1cc(O)ccc21 | 3.74 µM (active) |
| CCCCc1ccc(C(=O)O)nc1 | inactive |
| CCN(CC)C(=O)c1ccc2c(c1)C1C=CCC1C(C(=O)O)N2 (centres undefined) | inactive |
| CCOC(=O)c1c(/N=C/c2c(O)n(-c3cccc(C)c3)c(=O)[nH]c2=O)sc2c1CCCC2 | inactive |
| Cc1cc(/C=C2\C(=O)NC(=O)N(Cc3ccccc3)C2=O)c(C)n1-c1ccc(Cl)c(C(=O)O)c1 | inactive |
| N/C(=N\N=C/c1ccc(-c2ccc(O)c(C(=O)O)c2)o1)N[N+](=O)[O-] | inactive |
| O=[N+]([O-])c1ccc(N2CCCCCC2)c2nonc12 | 13.7 µM (active) |
| CCOC(=O)C1CCCN(c2ccc([N+](=O)[O-])c3nonc23)C1 (centres undefined) | 3.67 µM (active) |
| Cc1cc(OCC(=O)OC(C)(C)C)c2c3c(c(=O)oc2c1)CCC3 | inactive |
| Nc1ccc2ccc3cccc[n+]3c2c1 | 1.87 µM (active) |
| O=c1[nH]c(=O)n(C2CCCCC2)c(O)c1C=Nc1ccc(N2CCOCC2)cc1 | inactive |
| CC(OC(=O)c1cn(C)c2ccccc12)C(=O)N1CCCC1 (centres undefined) | inactive |
